# Most compounds without a hit are left out; they make up all but 3.5% or so of the library.
# GPR151 activ: activators of human GPR151, primary screen, cell-based, PathHunter beta-arrestin, luminescence; PathHunter beta-arrestin GPR151 cells; G-protein coupled receptor 151 (Homo sapiens), Q8TDV0; AID 1508602, 2020; 650,000 tested, 1% active; activation, % at 11.2 µM; in the data active = activation above about 4.9%
# TEAD-YAP block: TEAD-YAP interaction inhibition, primary screen, TEAD-YAP interaction inhibitor project, luminescence, HEK-TIYL cells. TEAD-Gal4/YAP UAS-luciferase luminescence. 640,000 tested, 1.4% active. inhibition, % at 9.12 µM. AID 1259422, 2018; in the data active = inhibition above about 32%
# MITF inh: MITF inhibitors, primary screen, biochemical, AlphaScreen, human; Microphthalmia-associated transcription factor (Homo sapiens), O75030; AlphaScreen MITF homodimerization, bead proximity signal; inhibition, % at 2.6 µM; 650,000 tested, 0.91% active; AID 1259374, 2018; in the data active = inhibition above about 50%
# Target sequence (O75030 whole entry, looked up): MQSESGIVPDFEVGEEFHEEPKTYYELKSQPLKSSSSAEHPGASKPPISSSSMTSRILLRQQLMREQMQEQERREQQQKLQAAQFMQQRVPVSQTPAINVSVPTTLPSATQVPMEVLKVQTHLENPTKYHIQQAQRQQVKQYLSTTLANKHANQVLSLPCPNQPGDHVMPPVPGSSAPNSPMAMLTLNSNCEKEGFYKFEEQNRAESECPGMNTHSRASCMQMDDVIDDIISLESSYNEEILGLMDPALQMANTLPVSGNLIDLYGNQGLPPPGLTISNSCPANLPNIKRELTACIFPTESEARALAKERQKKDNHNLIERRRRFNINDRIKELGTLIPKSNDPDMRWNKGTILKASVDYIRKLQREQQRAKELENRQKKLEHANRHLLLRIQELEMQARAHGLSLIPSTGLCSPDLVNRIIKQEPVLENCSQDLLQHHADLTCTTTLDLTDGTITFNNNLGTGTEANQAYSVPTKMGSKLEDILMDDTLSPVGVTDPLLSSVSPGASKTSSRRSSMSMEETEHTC
# FBW7 activator: FBW7 E3 ligase activators, primary screen, biochemical, AlphaScreen, human | F-box/WD repeat-containing protein 7 (Homo sapiens), Q969H0 | AlphaScreen FBW7–phospho-cyclin E peptide binding, activator screen | normalized activity (activation), % at 26.1 µM | 650,000 tested, 0.13% active; in the data active = normalized activity above about 1.9%;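 note: purified mutant Fbw7 with reduced substrate affinity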
# MITF confirm: MITF inhibitors, retest of hits, confirmation, biochemical, AlphaScreen, triplicate; inhibition, % at 2.6 µM; shares compounds with MITF inh; AlphaScreen MITF homodimerization, biotin/His-MITF beads; 4,700 tested, 16% active;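 active = inhibition above a cutoff derived from the DMSO control wells, cut at about 28% in these data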;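 note: inhibitors lower the bead chemiluminescence by keeping MITF from dimerizing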
# AS interf DR: AlphaScreen optical interference compounds, dose response, counter-screen, biochemical, HTS; shares compounds with MITF inh; AlphaScreen optical interference counterscreen, cell-free; IC50, µM; 480 tested, 6% active; AID 1259373, 2018; call rule not given here
# AlphaScreen intf2: AlphaScreen optical interference compounds, counter-screen for MITF inhibitor project, biochemical, triplicate. shares compounds with MITF inh. LysRS AlphaScreen counterscreen, signal interference. inhibition, % at 2.6 µM. 4,700 tested, 7.6% active. AID 1259376, 2018;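 active = inhibition above a cutoff derived from the DMSO control wells, cut at about 30% in these data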
# Numbers stand for hits; i = inactive; nt = not tested or not shown.
SMILES,GPR151 activ,TEAD-YAP block,MITF inh,FBW7 activator,MITF confirm,AlphaScreen intf2,others
Cc1ccc(OCCN2CCC(C)CC2)c([N+](=O)[O-])c1,i,i,64,i,i,i,
CC1CCN(C(=O)CCSc2ccc(Cl)cc2)CC1,i,i,i,i,nt,nt,
CCOc1ccc(Oc2cc(NC(=O)c3ccccc3F)cc(NC(=O)c3ccccc3F)c2)cc1,i,i,i,i,nt,nt,
Cc1ccc2c(c1)c(=O)c1ccccc1n2CCCC(=O)Nc1cccc(F)c1C#N,i,i,i,i,nt,nt,
CC(C)Nc1nc(-c2ccc(Cl)cc2)c(S(C)(=O)=O)cc1C#N,i,i,57.5,i,i,i,
O=c1[nH]c(=S)n(-c2ccc(F)cc2)c(O)c1C=Nc1ccc(Cl)cc1,i,i,i,i,nt,nt,
c1ccc(-c2ccccc2OCCOCCN2CCNCC2)cc1,i,i,76,i,i,i,
CCC12c3ccccc3C(c3ccccc31)C1C(=O)NC(=O)C12 (stereo not drawn),i,i,71,i,63,i,AS interf DR=i
CCN1CCN(CCCOc2cccc(C(F)(F)F)c2)CC1,i,i,56.4,i,i,i,
CN(C)CCOc1cc(-c2ccnc(N)c2)ccc1NC(=O)C1COc2c(F)cccc2C1 (stereo not drawn),i,i,i,i,nt,nt,
CN(C)CCOc1cccc(C(F)(F)F)c1,i,i,87.8,i,i,i,
CCN(CC)C(=O)Cn1cnc2sc(C(=O)Nc3ccc(C(F)(F)F)cc3)c(C)c2c1=O,i,i,i,i,nt,nt,
COc1cc([N+](=O)[O-])ccc1-n1c(C)cc(C=O)c1C,i,i,i,i,nt,nt,
COc1cccc(COC(=O)Nc2cc(F)c(-c3cn[nH]c3)cc2OCCN(C)C)c1,i,i,80.5,i,46.6,i,
CCCN1CCC(N2CCN(S(=O)(=O)c3ccc(F)cc3)CC2)CC1,i,i,54.5,i,i,i,
Fc1ccc(C2=NC3(CCCCC3)NC2=S)cc1,i,i,i,i,nt,nt,
COCCNCCC1CCC(=O)N1Cc1cccc(Cl)c1 (stereo not drawn),i,i,i,i,nt,nt,
O=C(Cn1cnc2sc3c(c2c1=O)CCCC3)NCCC(=O)N1CCN(c2ccccc2F)CC1,i,i,i,i,nt,nt,
O=C(CNCc1ccccc1F)N1CCN(C(=O)CNCc2ccccc2F)CC1,i,i,60.7,i,i,i,
CN1CCCN(Cc2cccc(Oc3ccccc3)c2)CC1,i,i,55,i,i,i,
C1CCN=C(Nc2nnc(C34CC5CC(CC(C5)C3)C4)s2)CC1,i,i,i,i,nt,nt,
CCN(CC)c1ccc(/C=N\NC(=O)c2ccc(O)cc2)cc1,i,i,i,i,nt,nt,
CCC(=O)c1ccccc1OCCCCN1CCN(C)CC1,i,i,i,i,nt,nt,
COCCNC(=O)c1cc(-c2cccc(O)c2)on1,i,i,i,i,nt,nt,
CN1CCC(N(C)CC(O)COCc2ccccc2Cl)CC1 (stereo not drawn),i,i,86.8,i,i,i,
SMILES,GPR151 activ,TEAD-YAP block,MITF inh,FBW7 activator,MITF confirm,AlphaScreen intf2,others
COc1ccc(-c2noc(CCC(=O)Nc3ccc(C)cc3)n2)cc1,i,i,i,i,nt,nt,
CN(C(=O)C1CC1)c1ccccc1C(=O)NCc1ccccc1,i,i,i,i,nt,nt,
COCc1cc(C)n(CC(=O)Nc2ccc(F)c(F)c2F)c(=O)c1C#N,i,i,i,i,nt,nt,
COCCCNCCCOc1ccc(C)cc1[N+](=O)[O-],i,i,64,i,i,i,
CCOc1ccc(NC(=O)c2ccccc2Br)c([N+](=O)[O-])c1,i,i,i,i,nt,nt,
CCC(=O)c1ccccc1OCCCN1CCN(Cc2ccccc2)CC1,i,i,55.7,i,i,i,
COc1ccc(C(=O)Nc2cc(-c3nc4cc(C)ccc4o3)ccc2Cl)cc1Br,i,i,59,i,i,i,
CC1CCCN(CCOc2ccccc2[N+](=O)[O-])C1 (stereo not drawn),i,i,54,i,i,i,
CCOCC(=O)N1CCC(Cn2cnc3cc(C)c(C)cc32)CC1,i,i,66,i,i,i,
Cn1cc(-c2nc(Nc3ccc(-n4cnc(N5CCOCC5)n4)cc3)ncc2Br)cn1,i,i,57,i,67,i,AS interf DR=i
Cc1cc(C)c(C)c(OCCNC(C)(C)C)c1,i,i,i,i,nt,nt,
Cc1ccc2c(c1)c(=O)c1ccccc1n2CC(=O)Nc1ccc(F)cc1F,i,i,77.4,i,i,i,
O=C(O)/C=C/c1cccc(-c2cnc3ccc(NC4CCOCC4)nn23)c1,i,i,i,i,nt,nt,
O=C(c1cccc(F)c1)N1CCN(Cc2ccccc2Cl)CC1,i,i,57.3,i,i,i,
O=S(=O)(c1cccs1)N1CCN(CC(O)COc2ccccc2F)CC1 (stereo not drawn),i,i,66,i,i,i,
O=C1NC(c2cccc(F)c2)=N/C1=C/c1ccccc1,i,i,i,i,nt,nt,
FC(F)(F)c1ccc(-c2noc(-c3cc(-c4ccc(Cl)cc4)nc4ccccc34)n2)cc1,i,i,56,i,i,i,
O=C1Nc2ccc(Br)cc2C1Cc1ccco1 (stereo not drawn),i,i,i,i,nt,nt,
CCN1C(=O)S/C(=C/c2ccc(OCc3cccc(C(=O)O)c3)cc2)C1=O,i,i,i,i,nt,nt,
Cc1nnc(SCC(=O)NC(C)C23CC4CC(CC(C4)C2)C3)s1 (stereo not drawn),i,i,i,i,nt,nt,
CC1CCN(C2CCN(Cc3ccc4c(c3)OCO4)CC2)CC1,i,i,54,i,i,i,
C/C(=N\NC(=O)c1n[nH]c2c1CCC2)c1ccccc1O,i,i,i,i,nt,nt,
O=C(Nc1ccc(C(=O)Nc2ccc(C(=O)Nc3ccc(S(=O)(=O)O)c4cc(S(=O)(=O)O)cc(S(=O)(=O)O)c34)cc2)cc1)Nc1ccc(C(=O)Nc2ccc(C(=O)Nc3ccc(S(=O)(=O)O)c4cc(S(=O)(=O)O)cc(S(=O)(=O)O)c34)cc2)cc1,i,nt,71,i,67,i,AS interf DR=i
O=C(COc1ccccc1F)OCCN1CCCC1,i,i,57,i,i,i,
N#Cc1ccc(C(=O)Nc2nc(-c3ccc(F)cc3)cs2)cc1,i,i,i,i,nt,nt,
CCOc1ccc(C(=O)NC(=S)Nc2ccc(NC(C)=O)cc2)cc1Br,i,i,i,i,nt,nt,
c1ccc(-c2ccc(OCCCCn3cncn3)cc2)cc1,i,i,55,i,37,i,AS interf DR=i
COc1cccc(C(=O)Nc2nnc(COc3ccc(Cl)cc3)s2)c1,i,i,i,i,nt,nt,

# Bioassay records from PubChem BioAssay.
